Assay outcomes as filed in PubChem.
An excerpt weighted towards active compounds, which were near 4.8% of everything screened.
NR1D1 modulator = modulators of human Rev-erb alpha DNA binding. Rev-erbα–FITC-DNA binding, fluorescence polarization, 90 min. activity, % at 10 µM. hit rate 0.79% among 370,000;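 active = activity above about 14%, limit read from the data; passing the limit was not always enough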;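 also: 0% = DMSO wells with 35 nM protein and 100% = DMSO wells with 750 nM protein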
hcDAF-12 act = H. contortus DAF-12 activation, primary screen; HEK293 hcDAF-12 lit1-tk-luc reporter, luminescence; 0% DMSO, 100% Δ7-dafachronic acid; hit rate 1.4% among 370,000; activation, % at 6.8 µM;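 active = activation above the mean of all tested compounds plus 3 SD, cut at about 5.5% in these data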;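 also: 100% = response to 3 µM Δ7-dafachronic acid high control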
DAX1 inh-1 = NR0B1 (DAX1) inhibition; P51843; HEK293 Gal4-DAX1 luciferase reporter, luminescence; inhibition, % at 6.75 µM; hit rate 0.99% among 340,000; AID 504766;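 active = inhibition above the mean over all tested compounds plus 3 SD, cut at about 4.2% in these data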;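 also: 0% = DAX1-transfected cells with DMSO and 100% = empty-vector control cells with DMSO; inhibition shows as a rise in luminescence from relieved DAX1 repression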
Target sequence (P51843 207-470 limits assumed): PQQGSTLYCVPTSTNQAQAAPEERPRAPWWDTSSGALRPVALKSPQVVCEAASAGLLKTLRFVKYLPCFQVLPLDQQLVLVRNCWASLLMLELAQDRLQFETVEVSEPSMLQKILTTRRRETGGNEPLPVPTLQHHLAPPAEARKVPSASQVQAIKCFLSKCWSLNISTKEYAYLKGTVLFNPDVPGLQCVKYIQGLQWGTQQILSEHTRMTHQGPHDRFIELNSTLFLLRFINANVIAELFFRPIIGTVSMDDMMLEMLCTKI
hgDAF-12 ag = hgDAF-12 agonism, primary luciferase screen | HEK293 GAL4-hgDAF12 UAS-luciferase reporter, agonist luminescence; normalized to butyrate control | activation, % at 6.8 µM | hit rate 1.8% among 370,000;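 active = activation above a cutoff set at the mean of all screened compounds plus 3 SD, cut at about 10% in these data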;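 also: 0% = DMSO wells and 100% = sodium butyrate wells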
ssDAF-12 act = activates DAF-12 receptor from parasite S. stercoralis | HEK293 ssDAF-12/GRIP1 lit1-tk-luc reporter, luminescence; % of 3 µM dafachronic acid response | activation, % at 6.8 µM | hit rate 1% among 370,000 | AID 652126;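 active = activation above the mean over all tested compounds plus 3 SD, cut at about 0.9% in these data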;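 also: 0% = DMSO-only wells and 100% = 3 µM delta7-dafachronic acid wells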
DAX1 inh-2 = blocks DAX1 repression of SF-1 activated StAR promoter | HEK293T StAR-luciferase reporter, SF-1/DAX-1 repression relief | inhibition, % at 6.8 µM | hit rate 1.1% among 370,000;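 active = inhibition above the mean over all tested compounds plus 3 SD, cut at about 3.6% in these data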;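 also: 0% = DAX-1 cells with DMSO and 100% = cells lacking DAX-1 with DMSO; higher inhibition means more luminescence from relief of DAX-1 repression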
DAX1 inh confirm = confirmation of human DAX1 (NR0B1) inhibitors. shares compounds with DAX1 inh-2. HEK293T StAR-promoter luciferase reporter, SF-1/DAX-1 repression. inhibition, % at 6.8 µM. hit rate 87% among 2,400. AID 652134;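 active = inhibition above the average of every tested compound plus 3 SD, cut at about 3.8% in these data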;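 also: 0% = DAX-1 cells with DMSO and 100% = no DAX-1 control cells with DMSO; active compounds raise luminescence by relieving repression of the StAR reporter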
Target sequence (P51843 whole entry, looked up): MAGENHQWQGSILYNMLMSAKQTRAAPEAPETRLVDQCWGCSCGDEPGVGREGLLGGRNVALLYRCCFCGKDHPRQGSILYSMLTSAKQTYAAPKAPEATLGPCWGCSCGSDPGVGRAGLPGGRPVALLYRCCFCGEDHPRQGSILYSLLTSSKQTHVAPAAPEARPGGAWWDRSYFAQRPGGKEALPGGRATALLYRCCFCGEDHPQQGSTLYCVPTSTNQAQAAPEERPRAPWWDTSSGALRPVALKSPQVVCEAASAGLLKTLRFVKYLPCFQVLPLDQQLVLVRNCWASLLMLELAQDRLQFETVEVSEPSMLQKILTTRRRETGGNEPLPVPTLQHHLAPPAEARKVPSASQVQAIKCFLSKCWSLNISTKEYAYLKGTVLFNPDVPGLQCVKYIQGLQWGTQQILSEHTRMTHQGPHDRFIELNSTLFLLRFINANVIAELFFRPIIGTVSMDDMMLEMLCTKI
SF1 AF2mut Luc = counter-screen for DAX1 inhibitors: nonselective inhibitors with SF-1 AF2 mutant | inhibition, % at 6.8 µM | hit rate 78% among 2,400 | shares compounds with DAX1 inh-2 | HEK293 StAR-luciferase, luminescence | AID 652136;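 active = inhibition above the mean of all tested compounds plus 3 SD, cut at about 3% in these data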;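 also: 0% = DAX-1 transfected cells with DMSO and 100% = cells without DAX-1 with DMSO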
LXR ag = counter-screen for hcDAF-12 agonists: agonists of human LXR-beta. shares compounds with hcDAF-12 act. HEK293 Gal4-LXR tk-luc reporter, luminescence, 24 h; normalized: DMSO 0%, positive control 100%. activation, % at 6.8 µM. 3,400 tested, under 10 active. AID 743027;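 active = mean percent activation of the reporter above a cutoff set as the average over tested compounds plus their standard deviation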
hcDAF12 conf = confirmation of H. contortus DAF-12 agonists | shares compounds with hcDAF-12 act | HEK293 hcDAF-12 lit1-tk-luc reporter, luminescence; % of Δ7-dafachronic acid response | activation, % at 6.8 µM | hit rate 61% among 3,400 | AID 743032;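 active = mean activation across triplicate tests above the threshold derived from the earlier primary screen, cut at about 5.5% in these data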;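 also: 0% = DMSO only wells and 100% = 3 µM Δ7-dafachronic acid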
hgDAF12 conf = hgDAF-12 agonism, confirmation assay; shares compounds with hgDAF-12 ag; HEK293 GAL4-hgDAF12 luciferase reporter, agonist mode; percent of butyrate response; activation, % at 6.8 µM; hit rate 80% among 3,300; AID 743050;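 active = mean activation over triplicate wells above the hit cutoff derived from the earlier primary screen, cut at about 11% in these data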;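 also: 0% = DMSO low control and 100% = 2 mM sodium butyrate high control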
LXRb DAF12 ctr = LXR-beta agonism as DAF-12 counter-screen; shares compounds with hgDAF-12 ag; 3,300 tested, under 10 active; AID 743051; activation, % at 6.8 µM; HEK293 Gal4-LXR luciferase reporter, 24 h;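 active = mean activation of the triplicate above a set limit carried over from the primary screen, none filed active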
Numbers without * were called inactive; nt = no result given.

SMILES	NR1D1 modulator	hcDAF-12 act	DAX1 inh-1	hgDAF-12 ag	ssDAF-12 act	DAX1 inh-2	DAX1 inh confirm	SF1 AF2mut Luc	LXR ag	hcDAF12 conf	hgDAF12 conf	LXRb DAF12 ctr
CCCCCCN1C=CC(=C2C(=O)c3ccccc3C2=O)C=C1	-4	8.6*	-2	14*	1.1*	9.4*	0	-4	1	6.1*	6	1
COP1(=O)CCOCC[C@H](CC(C)C)NC(=O)[C@H](CC(C)C)N1 (stereo not given in full)	-3	0	nt	0	-2	nt	nt	nt	nt	nt	nt	nt
O=c1c(-c2ccco2)nc2ccccc2n1C(c1ccccc1)c1nc2ccccc2[nH]1 (stereo not given)	1	5	nt	16*	0	4.7*	3	2	nt	nt	10	0
O=Nc1c2cc(-c3ccccc3)[nH]nc-2c2ccccc12	-20	20*	0	23*	2.7*	5.8*	5.4*	1	2	19*	12*	1
C/C(=N\NC(=O)c1cccc(F)c1)c1ccc(NC(=O)Cc2ccccc2)cc1	-2	6.4*	-1	14*	0	7.0*	1	2	nt	nt	6	0
COc1cc(-c2noc(C)c2C(=O)NCc2ccc3c(c2)OCO3)cc(OC)c1OC	-2	0	2	0	-2	0	nt	nt	nt	nt	nt	nt
COc1ccc2nc(NC(=O)Nc3ccccc3)sc2c1	-11	8.1*	0	22*	1	11*	14*	8.8*	2	5	23*	1
CCC(=O)Nc1cc2nn(-c3ccc(OC)cc3)nc2cc1C	8	6	5.5*	16*	0	5.1*	13*	3.3*	nt	nt	14*	1
O=C(Nc1ccc(SC(F)F)cc1)C1=COCCO1	0	4	1	15*	1	4.9*	13*	6.8*	nt	nt	14*	1
N/C(=N\OC(=O)COc1ccc(Cl)cc1Cl)c1ccccn1	-4	6.4*	-1	16*	0	5.3*	19*	7.2*	nt	nt	15*	1
COc1cccc(CNC(=O)[C@H]2CCCN2C(=O)[C@H]2CCCN2C(=O)c2ccc(C)c(C)c2)c1	-2	-2	nt	0	-1	-2	nt	nt	nt	nt	nt	nt
C[C@H](O)[C@@H]1CN2CCc3ccc(N4CCOCC4)cc3[C@@H]2C[C@@H]1N(C)CC1CCCCC1	3	0	nt	-1	-1	-1	nt	nt	nt	nt	nt	nt
CCCCN1C(=O)C(=O)N(CC(=O)N2CCN(c3ccccc3)CC2)C1=O	4	-1	0	4	0	2	nt	nt	nt	nt	nt	nt
COc1cc(SC)ccc1C(=O)Nc1ccc2c(c1)OCO2	nt	8.9*	9.4*	20*	1.4*	7.8*	9.7*	6.2*	2	6.3*	16*	1
Oc1ccccc1-c1cc(-c2ccccc2Cl)[nH]n1	1	19*	1	25*	4.0*	8.6*	19*	11*	2	15*	27*	1
CCCCNC(=O)C[C@H]1C[C@@]2(C(=O)OC)C(=C[C@H](C(C)C)O[C@@H]2C2CC2)N(Cc2ccc(Cl)cc2Cl)C1=O	2	2	nt	-2	0	0	nt	nt	nt	nt	nt	nt
Clc1ccc(-c2csc(NCC3CCCO3)n2)cc1 (stereo not given)	3	5	nt	15*	0.9*	5.1*	7.8*	4.3*	nt	nt	13*	1
COc1cccc(-c2nnc(NC(=O)CCS(=O)(=O)c3ccc(F)cc3)o2)c1	10	0	0	5	-1	0	nt	nt	nt	nt	nt	nt
O=C(O)c1ccc(Nc2nc(-c3ccccc3)cs2)cc1	-7	5	2	15*	1	5.0*	13*	7.7*	nt	nt	16*	1
O=C(NCCc1c[nH]c2ccccc12)OCc1cn(-c2ccc(F)cc2)nn1	3	0	nt	2	-1	-1	nt	nt	nt	nt	nt	nt
COc1ccc(C(=O)NC(=O)NC2(C(Cl)(Cl)Cl)OCCO2)cc1	0	9.7*	3	25*	1.0*	12*	16*	6.0*	1	9.1*	20*	1
COc1ccc(CNc2nc3ccccc3n2C)c(OC)c1	3	3	0	13*	-1	6.4*	12*	7.4*	nt	nt	15*	0
O=C(Nc1ccccc1)Nc1scc2c1c(=O)oc1ccccc12	-8	0	nt	1	-1	0	nt	nt	nt	nt	nt	nt
O=C(Nc1ccc(Cl)cc1)c1ccc(Br)cc1F	2	9.6*	4	18*	1	7.5*	11*	7.5*	1	6	20*	1
CCCCN1C(=O)N2Cc3ccc(C)cc3C2CS1(=O)=O (stereo not given)	3	2	nt	6	-1	2	nt	nt	nt	nt	nt	nt
SMILES	NR1D1 modulator	hcDAF-12 act	DAX1 inh-1	hgDAF-12 ag	ssDAF-12 act	DAX1 inh-2	DAX1 inh confirm	SF1 AF2mut Luc	LXR ag	hcDAF12 conf	hgDAF12 conf	LXRb DAF12 ctr
COc1ccc2oc3cc(NCCN(C)C)ccc3c(=O)c2c1	-5	9.2*	nt	43*	2.2*	16*	22*	13*	2	8.4*	42*	1
CC(=O)NCc1ccc(OCCCN2CCC(C(O)(c3ccccc3)c3ccccc3)CC2)cc1	-6	-1	nt	0	-1	2	nt	nt	nt	nt	nt	nt
Cc1ccc(/C=N/Nc2ccc(C(=O)O)cc2)o1	-2	6.3*	3	16*	1	4.6*	8.4*	6.6*	nt	nt	13*	0
O=S1(=O)c2c(cccc2N2CC[C@H](O)C2)O[C@H]2CCN1C2	-4	0	nt	0	-1	-1	nt	nt	nt	nt	nt	nt
Nc1nc2n(n1)C(c1cccs1)CC(c1ccccc1)N2 (stereo not given)	8	-2	-1	-1	-2	0	nt	nt	nt	nt	nt	nt
CCc1ccc(NC(=O)c2noc3c2CCc2ccccc2-3)cc1	-2	-1	2	2	0	0	nt	nt	nt	nt	nt	nt
C=CCn1c(Cc2cccs2)nnc1SCC(=O)Nc1ccc(C)cc1	-4	-3	nt	-2	-1	0	nt	nt	nt	nt	nt	nt
